# Assay outcomes as filed in PubChem BioAssay.
# Compounds with a hit are over-represented: about 28% of the library has one in this group of screens.
# DAT uptake mod: changed hDAT dopamine uptake under cocaine IC80, either direction, primary screen, cocaine antagonist project, cell-based, LLC-PK1 hDAT, [14C]-dopamine uptake, MLSMR | Sodium-dependent dopamine transporter (Homo sapiens), Q01959 | LLC-PK1 hDAT cells, [14C]-dopamine uptake with cocaine IC80; actives deviate in either direction | B-score at 10 µM | hit rate 1.3% among 110,000;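 active = Z score or B-score, a plate-position-corrected score, falls beyond the plate's 99.7% confidence bounds, in either direction; inactive = both scores lie inside the 99.7% bounds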;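 also: scored against the spread of the other compound wells on the same plate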
# Target sequence (Q01959 whole entry, looked up): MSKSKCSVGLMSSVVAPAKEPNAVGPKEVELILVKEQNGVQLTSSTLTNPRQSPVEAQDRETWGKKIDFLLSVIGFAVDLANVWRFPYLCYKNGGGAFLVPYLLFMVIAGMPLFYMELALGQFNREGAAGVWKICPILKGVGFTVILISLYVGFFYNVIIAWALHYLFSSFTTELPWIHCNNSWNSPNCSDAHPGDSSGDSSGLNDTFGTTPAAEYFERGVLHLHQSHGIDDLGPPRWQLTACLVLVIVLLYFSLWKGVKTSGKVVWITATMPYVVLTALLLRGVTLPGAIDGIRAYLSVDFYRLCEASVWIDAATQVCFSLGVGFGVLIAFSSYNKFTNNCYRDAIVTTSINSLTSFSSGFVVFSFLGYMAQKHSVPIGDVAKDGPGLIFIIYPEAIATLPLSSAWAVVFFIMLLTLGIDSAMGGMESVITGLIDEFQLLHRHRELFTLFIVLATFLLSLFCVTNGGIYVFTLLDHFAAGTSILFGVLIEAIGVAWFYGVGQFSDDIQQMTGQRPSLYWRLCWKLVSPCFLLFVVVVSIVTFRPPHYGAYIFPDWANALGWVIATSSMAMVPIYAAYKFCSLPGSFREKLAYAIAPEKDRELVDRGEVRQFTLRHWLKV
# CYP2C19 inh: blockers of cytochrome P450 2C19 activity – biochemical, luminescence, ADME assay, primary screen | P33261 | CYP2C19 Supersomes, luciferin-H EGE luminescence, 30 min | inhibition, % at 5 µM | hit rate 21% among 96,000 | AID 778, 2007;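 active = CYP2C19 inhibition above a set limit at 5 µM in the primary screen, cut at about 50% in these data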;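 also: plate controls were negative control wells for no effect and 2.5 mM tranylcypromine positive control for full effect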
# D1 allo mod: D1 CRE-luciferase signal change, two-sided – cell-based, HEK293 D1, dopamine EC30, D1 allosteric modulator project, primary screen; dopamine EC30 potentiation; actives deviate in either direction; D(1A) dopamine receptor (Homo sapiens), P21728; B-score at 10 µM; AID 641, 2007; hit rate 5.9% among 58,000;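 active = luminescence count or its row- and column-corrected plate score outside the 99.7% band of the plate's sample wells, on either side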
# CYP2C9 activ: human CYP2C9 activators, primary screen, biochemical, luminescence; AID 1024, 2008; Cytochrome P450 2C9 (Homo sapiens), P11712; recombinant CYP2C9, luciferin-H conversion; stronger effect = higher value; factor 1 = untreated enzyme, 0 = blocked; activation factor at 5 µM; hit rate 1.4% among 96,000;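 active = activation factor of 2 or more for CYP2C9 at a 5 µM dose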;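 also: 0 = sulfaphenazole-blocked wells and 1 = vehicle-only wells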
# CYP2C9 inh: blockers of cytochrome P450 2C9 activity – biochemical, luminescence, ADME assay, primary screen; hit rate 20% among 96,000; P11712; CYP2C9 Supersomes, luciferin-H conversion; inhibition, % at 5 µM;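 active = blocking of liver enzyme CYP2C9 beyond about 50% at 5 µM, limit read from the data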
# CYP2C19 act: human CYP2C19 activators, primary screen, biochemical, luminescence. activation factor at 5 µM. AID 1025, 2008. 96,000 tested, under 10 active. Cytochrome P450 2C19 (Homo sapiens), P33261. recombinant CYP2C19, luciferin-H EGE luminescence; stronger effect = higher value; 0 = fully inhibited enzyme, 1 = untreated enzyme;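 active = activation factor of at least 2 at 5 µM in the primary screen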;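 also: 0 = wells with 2.5 mM tranylcypromine and 1 = vehicle-only wells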
# Numbers without * were called inactive; x = not tested or not shown.
SMILES,DAT uptake mod,CYP2C19 inh,D1 allo mod,CYP2C9 activ,CYP2C9 inh,CYP2C19 act
CCc1c(C)c(C#N)c2nc3ccccc3n2c1N1CCN(c2cc(C)ccn2)CC1,x,22,x,0.3,67*,0.8
CCc1ccccc1NC(=O)CSc1nc2c(c(-c3ccco3)c1C#N)CCCC2,-1.2,88*,0.6,0.7,34,0.1
Nc1nnc(CC(=O)NCc2ccccc2)s1,0.21,6,-0.014,1,-4,0.9
Cc1ccc(S(=O)(=O)N2CCC(C(N)=O)CC2)c(C)c1C,0.37,29,x,1.2,-23,0.7
Fc1ccc(OCc2nc(-c3ccc(Br)o3)no2)c(F)c1,0.54,94*,x,0.7,27,0.1
Cn1c(NCc2c(O)ccc3ccccc23)nc2ccccc21,-0.86,3,x,1.1,-6,1
Cc1cc(NC(=O)COC(=O)c2c(C)nn(-c3ccccc3)c2C)no1,0.072,26,0.24,0.7,29,0.7
COC(=O)c1ccc(N2C(=O)CC(N(C)CCc3ccc(OC)c(OC)c3)C2=O)cc1 (configuration not stated),0.5,62*,0.024,0.5,54*,0.4
Cc1ccc(-c2nc(CSCC(=O)NCc3cccnc3)c(C)o2)cc1,0.56,3,0.12,0.9,14,1
Clc1ccc2c(NNc3ccccc3Cl)ccnc2c1,0.47,25,x,0.4,60*,0.8
CC1CCCCN1C(=O)c1cc(F)c(F)cc1Cl (configuration not stated),-0.75,41,-1,1,5,0.6
C/C(=N/NC(N)=S)c1ccccc1[N+](=O)[O-],0.48,-1,x,1,-3,1
O=S(=O)(Nc1ncnc2sc3c(c12)CCC3)c1ccc2ccccc2c1,0.67,17,x,0.2,79*,0.8
Cc1ccc(NC(=O)CN(C)S(=O)(=O)c2cccc3nsnc23)cc1C,0.32,35,-0.78,0.2,78*,0.7
Cc1c2c(nc3c(C(=O)NC4CC4)cnn13)CCCC2,0.48,-6,1.1,1.1,-14,1.1
N#Cc1c(N)nc2c(c1N)CC(=O)N2c1ccccc1-c1ccccc1,0.59,96*,3.1,0.1,87*,0
COc1ccc(NC(=O)CCN2C(=O)C3CC=C(Cl)CC3C2=O)cc1 (configuration not stated),x,x,-0.67,x,x,x
CCC(C)(C)n1nnnc1C(c1cc2ccc(OC)cc2[nH]c1=O)N1CCCCC1 (configuration not stated),0.36,-2,x,0.8,19,1
O=C(O)C[C@H]1c2ccccc2S(=O)(=O)N1C1CCCC1,-0.057,x,x,x,x,x
Cc1cc(NC(=O)Cn2nc(-c3ccccc3F)ccc2=O)ccc1-n1cnnn1,-0.0015,-3,x,0.8,17,1
Cc1ccccc1C1CC(c2ccccc2)Nc2ncnn21 (configuration not stated),-0.37,36,1,0.9,10,0.6
COc1ccc(NC(=O)C2=C(C)C(=O)OC23CCC(C)CC3)cc1Cl (configuration not stated),-0.81,32,x,0.8,22,0.7
Cc1ccc(C)c(Cn2c(=O)n(CCC(=O)NCc3ccco3)c(=O)c3sccc32)c1,-0.76,-5,0.04,0.9,9,1.1
O=C(CSc1ncn(-c2ccccc2)n1)Nc1ccc2c(c1)OCCO2,-1.5,43,-1.2,0.5,46,0.6
Fc1cccc(Cl)c1CSc1nnc(CN2CCOCC2)n1-c1ccccc1,-0.095,25,x,0.9,11,0.7
SMILES,DAT uptake mod,CYP2C19 inh,D1 allo mod,CYP2C9 activ,CYP2C9 inh,CYP2C19 act
COC(=O)c1ccc2c(=O)n(CCCCCC(=O)NCc3ccccn3)c(=O)[nH]c2c1,-0.44,1,-2.4,0.7,28,1
COc1ccc(OC)c(CCNC(=O)CS(=O)(=O)Cc2nc(-c3ccc(C)cc3)oc2C)c1,-1.5,54*,0.33,0.3,66*,0.5
Cc1cc2c(cc(C(=O)NCc3cccnc3)n2Cc2ccc(Cl)cc2)o1,0.0041,91*,-1.1,0.1,91*,0.1
Cn1c(=O)[nH]c(=O)c2c1nc(NCc1ccccc1)n2CC(O)c1ccccc1 (configuration not stated),-0.085,17,0.53,0.8,18,0.8
CCn1c(CNc2cccc(Cl)c2)nnc1SCC(=O)OC1CCCCC1,x,74*,-0.11,0.3,74*,0.3
Cc1ccc(-c2nnc(N(C)C(=O)c3ccncc3)s2)cn1,-0.91,41,-0.32,0.2,85*,0.6
FC(F)(F)c1ccc(CN2C[C@@H]3C(c4ccc(Cl)nc4)C4(c5ccccc5)CC3(C4)[C@H]2c2ccccc2)cc1 (some centres not stated),-0.26,x,x,x,x,x
CN(C(=O)c1cccc(C#N)c1)c1nnc(-c2ccncc2)s1,-1.5,93*,-0.009,0.3,70*,0.1
CCn1c(CNc2ccc(C)cc2)nnc1SCC(N)=O,-0.44,x,x,x,x,x
C=CCOC(=O)C1=C(C)NC(SCC(=O)OCC)=C(C#N)C1c1ccc(O)c(OC)c1 (configuration not stated),-1.1,99*,-0.49,0,100*,0
COc1ccc(CNC(=O)NS(=O)(=O)c2ccc(C)cc2)cc1,-0.83,x,x,x,x,x
COc1ccc(N2C(=O)c3ccccc3NC2c2ccc(OC)c(CSc3ccccn3)c2)cc1 (configuration not stated),0.049,33,x,0.4,58*,0.7
CCC(C(=O)O)n1nnc(-c2ccc(-c3ccc(OC)cc3)cc2)n1 (configuration not stated),-0.63,0,x,0.7,28,1
COc1ccccc1OCC(=O)NCCNC(=O)COc1ccccc1OC,-0.42,8,-0.62,1.1,-15,0.9
Cc1ccc(NC(=O)CSc2nnc(CSc3nc(C)cc(C)n3)n2Cc2ccco2)c(C)c1,2.7*,8,1.3,0.7,28,0.9
Nc1c(Cl)cc2c(c1Oc1ccccc1)C(=O)c1ccccc1C2=O,0.94,6,x,0.9,11,0.9
O=C(CN(C(=O)CNC(=O)c1ccco1)c1ccc2c(c1)OCO2)NC1CCCCC1,0.6,73*,-0.022,0,95*,0.3
Cc1ccc(-c2ccc(/C=N\NC(=O)C3C(=O)NCC3c3ccccc3)o2)cc1Cl (configuration not stated),-0.65,4,x,0.5,50*,1
COc1ccc(-c2nc(SC)n(C)c(=O)c2C#N)cc1OC,0.0049,24,x,0.1,95*,0.8
O=C(CSc1nnc(Nc2ccccc2)s1)Nc1ccc(S(=O)(=O)N2CCOCC2)cc1,0.38,-5,x,0.9,10,1.1
Cc1cccc(-n2c(SCC(=O)Nc3ccc4c(c3)OCO4)nnc2-c2ccoc2C)c1,0.95,1,-3.4*,0.9,8,1
O=C(CSc1ccccc1)Nc1ccncc1,-0.77,90*,0.065,0.1,85*,0.1
COc1cc(OC)c(C2SCCN2S(=O)(=O)c2ccc(F)cc2)cc1OC (configuration not stated),0.84,60*,-1,0.7,32,0.4
